Where a chain is given by its changes, count along the chain named.

Common to all, as to test: protein-binding microarray (PBM); PBM: ~300 nM protein, 6 mM HEPES pH 7.8, 80 mM KCl, 0.5 mM EDTA, 0.5 mM EGTA, 6% glycerol, 35 ng/ul poly-dIdC, 1% milk, 1 h, room temperature; Ap Aiptasia and Nv Nematostella (sea anemones) / Co Capsaspora / Aq Amphimedon (sponge) / Dm Drosophila / Hu human; RHD is the Rel homology domain; high values mean tight binding
What all share (conditions): dsDNA, one strand shown

One assay addresses T1, GST-Ap-NF-kB RHD (Exaiptasia pallida (Aiptasia), UniProt A0A913YAJ5 2-422).
T1 sequence: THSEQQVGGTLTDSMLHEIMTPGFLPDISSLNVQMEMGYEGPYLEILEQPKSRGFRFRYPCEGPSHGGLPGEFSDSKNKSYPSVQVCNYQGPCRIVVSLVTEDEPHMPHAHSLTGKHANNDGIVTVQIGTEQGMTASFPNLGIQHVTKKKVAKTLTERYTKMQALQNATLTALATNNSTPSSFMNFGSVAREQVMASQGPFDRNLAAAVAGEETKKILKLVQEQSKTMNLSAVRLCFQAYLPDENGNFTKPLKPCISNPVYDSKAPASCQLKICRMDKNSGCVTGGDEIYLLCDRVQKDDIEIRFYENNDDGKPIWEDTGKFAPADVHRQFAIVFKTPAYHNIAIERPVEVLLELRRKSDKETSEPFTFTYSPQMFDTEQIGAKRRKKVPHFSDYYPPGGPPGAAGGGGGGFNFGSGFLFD

In assay [1] the target is T2, GST-Nv-NF-kB (Cys allele) (Nematostella vectensis, UniProt E5G601 2-411).
T2 sequence: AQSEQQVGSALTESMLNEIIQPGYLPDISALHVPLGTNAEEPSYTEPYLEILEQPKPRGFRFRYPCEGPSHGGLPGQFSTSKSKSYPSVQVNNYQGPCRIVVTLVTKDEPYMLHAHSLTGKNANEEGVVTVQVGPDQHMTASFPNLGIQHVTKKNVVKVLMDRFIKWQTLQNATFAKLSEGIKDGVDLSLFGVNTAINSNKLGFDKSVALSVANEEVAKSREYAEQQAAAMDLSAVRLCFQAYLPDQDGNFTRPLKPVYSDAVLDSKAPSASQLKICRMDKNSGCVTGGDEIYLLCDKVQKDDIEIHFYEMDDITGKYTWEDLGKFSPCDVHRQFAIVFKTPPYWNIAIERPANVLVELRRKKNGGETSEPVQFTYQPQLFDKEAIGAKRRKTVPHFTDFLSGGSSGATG

The target of assay [2] is T3, GST-Nv-NF-kB (Ser allele) (Nematostella vectensis, UniProt A7UNT2 2-411).
T3 sequence: T2 sequence with Q21R, C66S, S207N, E215Q, V217A, E225K, A268E, D399E

The next assay deals with T4, GST-Co-NF-kB (Capsaspora owczarzaki, UniProt F1ARL5 200-546).
T4 sequence: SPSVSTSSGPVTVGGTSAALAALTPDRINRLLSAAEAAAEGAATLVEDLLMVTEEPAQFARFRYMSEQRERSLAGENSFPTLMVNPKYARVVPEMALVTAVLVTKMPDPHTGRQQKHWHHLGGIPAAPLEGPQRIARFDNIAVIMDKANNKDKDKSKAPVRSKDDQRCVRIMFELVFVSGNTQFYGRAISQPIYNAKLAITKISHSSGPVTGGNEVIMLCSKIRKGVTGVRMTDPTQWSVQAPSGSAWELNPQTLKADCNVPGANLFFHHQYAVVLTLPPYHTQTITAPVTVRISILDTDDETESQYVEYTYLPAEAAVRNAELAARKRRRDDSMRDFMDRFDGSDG

The target in another assay is T5, GST-Dm-Relish (Drosophila melanogaster, UniProt Q94527 99-473).
T5 sequence: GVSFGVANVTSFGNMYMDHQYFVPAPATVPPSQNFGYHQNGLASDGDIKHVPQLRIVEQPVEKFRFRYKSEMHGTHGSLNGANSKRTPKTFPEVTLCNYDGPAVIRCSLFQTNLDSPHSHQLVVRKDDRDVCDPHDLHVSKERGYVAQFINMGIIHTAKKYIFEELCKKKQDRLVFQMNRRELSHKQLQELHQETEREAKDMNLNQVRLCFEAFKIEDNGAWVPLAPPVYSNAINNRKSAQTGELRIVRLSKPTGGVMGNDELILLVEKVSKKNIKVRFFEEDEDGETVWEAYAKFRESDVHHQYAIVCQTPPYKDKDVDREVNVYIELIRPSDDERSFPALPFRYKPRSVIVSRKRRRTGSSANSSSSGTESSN

In a further assay the target is T6, GST-Aq-NF-kB (Amphimedon queenslandica, UniProt A9Y5G7 2-389).
T6 sequence: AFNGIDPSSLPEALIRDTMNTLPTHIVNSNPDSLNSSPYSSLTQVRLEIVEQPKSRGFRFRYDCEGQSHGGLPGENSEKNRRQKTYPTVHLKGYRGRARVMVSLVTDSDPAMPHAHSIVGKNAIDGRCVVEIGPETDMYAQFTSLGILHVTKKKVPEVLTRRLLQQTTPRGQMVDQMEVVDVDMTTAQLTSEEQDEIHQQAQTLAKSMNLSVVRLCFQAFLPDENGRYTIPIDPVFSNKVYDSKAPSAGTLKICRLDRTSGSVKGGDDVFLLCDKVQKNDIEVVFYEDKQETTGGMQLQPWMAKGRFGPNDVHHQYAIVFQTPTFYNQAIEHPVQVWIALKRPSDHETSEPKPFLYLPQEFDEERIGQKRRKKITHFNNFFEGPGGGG

Another assay concerns the target GST-Hu-p50 (Homo sapiens, UniProt P19838 7-356).

Chain of GST-Hu-p50 (P19838 7-356): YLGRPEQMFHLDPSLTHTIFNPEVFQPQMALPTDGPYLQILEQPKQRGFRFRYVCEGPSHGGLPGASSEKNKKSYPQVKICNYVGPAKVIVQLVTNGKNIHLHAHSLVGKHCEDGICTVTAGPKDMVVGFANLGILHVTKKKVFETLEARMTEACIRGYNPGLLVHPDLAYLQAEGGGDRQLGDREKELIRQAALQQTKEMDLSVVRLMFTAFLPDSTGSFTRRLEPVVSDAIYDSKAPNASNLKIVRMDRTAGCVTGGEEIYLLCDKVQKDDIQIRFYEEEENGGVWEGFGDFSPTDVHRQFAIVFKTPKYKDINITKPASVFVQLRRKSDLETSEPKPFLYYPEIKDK

In the case of “CCGATTAACATCAAAAATTCCCGTGATGTTAATCGGGTCTTGATTCGCTTGACGCTGCTG”, the binding signal with GST-Ap-NF-kB RHD is 5.97 z-score; in assay [1] it was 8.78 z-score; in assay [2], 8.06 z-score; with GST-Co-NF-kB, 6.08 z-score; with GST-Dm-Relish it was 7.67 z-score; with GST-Aq-NF-kB it was 7.49 z-score. This sequence had a binding signal with GST-Hu-p50 of 5.55 z-score.

“CCGATTAACATCAAGGGGAATAATGATGTTAATCGGGTCTTGATTCGCTTGACGCTGCTG”: the binding signal came out at 5.34 z-score in the assay with GST-Ap-NF-kB RHD; 8.01 z-score in assay [1]; 8.1 z-score in assay [2]; 7.2 z-score with GST-Co-NF-kB; 4.17 z-score with GST-Dm-Relish; 5.64 z-score with GST-Aq-NF-kB. This sequence returned a binding signal with GST-Hu-p50 of 5.62 z-score.

Consider “CCGATTAACATCAAATAAACCCCTGATGTTAATCGGGTCTTGATTCGCTTGACGCTGCTG”, for which the binding signal amounted to 4.74 z-score in the assay with GST-Ap-NF-kB RHD; 5.11 z-score in assay [1]; 4.3 z-score in assay [2]; 2.32 z-score with GST-Co-NF-kB; 6.13 z-score with GST-Dm-Relish; 5.4 z-score with GST-Aq-NF-kB. Moreover, the binding signal in the assay with GST-Hu-p50 was found to be 4.96 z-score.

Turning to “CCGATTAACATCAATGCCCCCCCTGATGTTAATCGGGTCTTGATTCGCTTGACGCTGCTG”, the binding signal with GST-Ap-NF-kB RHD came out at 5.2 z-score; in assay [1], 2.82 z-score; in assay [2], 3.53 z-score; with GST-Co-NF-kB it was 5.03 z-score; in the assay with GST-Dm-Relish it was 4.02 z-score; in the assay with GST-Aq-NF-kB, 4.04 z-score. In addition, in the assay with GST-Hu-p50, the binding signal is 4.02 z-score.

In the case of “CCGATTAACATCAGGGAACCCCCTGATGTTAATCGGGTCTTGATTCGCTTGACGCTGCTG”, the binding signal amounted to 13 z-score in the assay with GST-Ap-NF-kB RHD; 11.8 z-score in assay [1]; 10.7 z-score in assay [2]; 3.7 z-score in the assay with GST-Co-NF-kB; 11 z-score in the assay with GST-Dm-Relish; 11.1 z-score with GST-Aq-NF-kB. This sequence displayed a binding signal in the assay with GST-Hu-p50 of 7.62 z-score.

As for “CCGATTAACATCACGGGGAACTCTGATGTTAATCGGGTCTTGATTCGCTTGACGCTGCTG”, the binding signal turned out to be 6.71 z-score with GST-Ap-NF-kB RHD; 6.61 z-score in assay [1]; 6.85 z-score in assay [2]; 6.94 z-score with GST-Co-NF-kB; 7.12 z-score in the assay with GST-Dm-Relish; 4.95 z-score with GST-Aq-NF-kB. Further, the binding signal with GST-Hu-p50 turned out to be 4.53 z-score.

As to “CCGATTAACATCAAACTTCCCCTTGATGTTAATCGGGTCTTGATTCGCTTGACGCTGCTG”, the binding signal worked out at 6.88 z-score with GST-Ap-NF-kB RHD; 9.28 z-score in assay [1]; 9.81 z-score in assay [2]; 5.46 z-score with GST-Co-NF-kB; 7.55 z-score in the assay with GST-Dm-Relish; 7.66 z-score with GST-Aq-NF-kB. Moreover, in the assay with GST-Hu-p50, the binding signal came to 6.98 z-score.

“CCGATTAACATCATAAACCCCCATGATGTTAATCGGGTCTTGATTCGCTTGACGCTGCTG”: the binding signal with GST-Ap-NF-kB RHD came out at 5.78 z-score; in assay [1], 4.95 z-score; in assay [2] it was 5.67 z-score; in the assay with GST-Co-NF-kB it was 2.59 z-score; in the assay with GST-Dm-Relish, 7.12 z-score; in the assay with GST-Aq-NF-kB it was 4.77 z-score. The sequence further registered a binding signal in the assay with GST-Hu-p50 of 6.3 z-score.

In the case of “CCGATTAACATCAGGGGAAACGATGATGTTAATCGGGTCTTGATTCGCTTGACGCTGCTG”, the binding signal is 4.89 z-score in the assay with GST-Ap-NF-kB RHD; 6.2 z-score in assay [1]; 8.83 z-score in assay [2]; 6.65 z-score with GST-Co-NF-kB; 1.87 z-score in the assay with GST-Dm-Relish; 3.92 z-score with GST-Aq-NF-kB. This sequence showed a binding signal in the assay with GST-Hu-p50 of 4.62 z-score.

Consider “CCGATTAACATCAAATTCCCACATGATGTTAATCGGGTCTTGATTCGCTTGACGCTGCTG”, for which the binding signal in the assay with GST-Ap-NF-kB RHD stood at 2 z-score; in assay [1], 3.53 z-score; in assay [2] it was 3.94 z-score; with GST-Co-NF-kB, 3.33 z-score; with GST-Dm-Relish it was 4.42 z-score; with GST-Aq-NF-kB, 2.66 z-score. Moreover, the binding signal in the assay with GST-Hu-p50 is 2.85 z-score.

On to “CCGATTAACATCAAAACCCCCCGTGATGTTAATCGGGTCTTGATTCGCTTGACGCTGCTG”, for which the binding signal with GST-Ap-NF-kB RHD is 8.43 z-score; in assay [1], 6.29 z-score; in assay [2], 7.17 z-score; with GST-Co-NF-kB, 5.04 z-score; in the assay with GST-Dm-Relish, 10.2 z-score; with GST-Aq-NF-kB it was 7.07 z-score. The binding signal in the assay with GST-Hu-p50 amounted to 6.96 z-score.

On to “CCGATTAACATCAGGGGTATTACTGATGTTAATCGGGTCTTGATTCGCTTGACGCTGCTG”, for which the binding signal with GST-Ap-NF-kB RHD is 4.43 z-score; in assay [1], 3.56 z-score; in assay [2] it was 3.14 z-score; in the assay with GST-Co-NF-kB, 3.37 z-score; with GST-Dm-Relish, 3.55 z-score; in the assay with GST-Aq-NF-kB, 4.5 z-score. In addition, in the assay with GST-Hu-p50, the binding signal was determined as 3.9 z-score.

Turning to “CCGATTAACATCAGTAATCCCCATGATGTTAATCGGGTCTTGATTCGCTTGACGCTGCTG”, the binding signal worked out at 6.5 z-score with GST-Ap-NF-kB RHD; 5.74 z-score in assay [1]; 6.91 z-score in assay [2]; 3.87 z-score with GST-Co-NF-kB; 6.04 z-score with GST-Dm-Relish; 4.5 z-score with GST-Aq-NF-kB. This sequence showed a binding signal with GST-Hu-p50 of 5.31 z-score.
